# High-throughput results (PubChem BioAssay)
# A selection: hits, their analogues and other compounds. The true share with any hit is near 2.5%.
# G6PDH CS: counter-screen for G6PDH assay hits: L. mesenteroides G6PDH inhibition; Purified L. mesenteroides G6PDH, diaphorase/resazurin coupled fluorescence, 45 min; inhibition, % at 5 µM; 200,000 tested, 0.12% active; AID 1020; in the data active = inhibition above about 50%
# HDAC3 inhib: human HDAC3 inhibition | recombinant HDAC3, fluorogenic peptide/trypsin coupled, fluorescence | 320,000 tested, 0.15% active | O15379 | inhibition, % at 8.3 µM; in the data active = inhibition above about 26%, passing the limit was not always enough; inconclusive = no clear call, values can overlap the other calls
# PfM18AAP inh-1: blocks P. falciparum M18 aspartyl aminopeptidase | recombinant PfM18AAP, H-Glu-NHMec fluorogenic cleavage | inhibition, % at 7.35 µM | 290,000 tested, 1.2% active | AID 1822;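 active = inhibition above the campaign mean inhibition over all tested compounds plus 3 SD, cut at about 28% in these data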;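 note: 0% = plate median of test compound wells and 100% = 2 mM ZnCl2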
# p97 inhibitor: inhibitors of human p97 ATPase. P55072. recombinant p97 ATPase, Kinase-Glo ATP luminescence, 3 h. inhibition, % at 8 µM. 220,000 tested, 0.42% active. AID 1481; in the data active = inhibition above about 15%;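 note: 0% = DMSO vehicle and 100% = wells lacking enzyme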
# PHOSPHO1 block: blocks human PHOSPHO1 phosphatase activity | recombinant PHOSPHO1, absorbance phosphatase assay | inhibition, % at 13.3 µM | 290,000 tested, 1.1% active; in the data active = inhibition above about 60%
# UBC9 SUMO inh: inhibitors of human SUMOylation (UBC9) | P63279 | HTRF SUMOylation assay, SAE1/SAE2 + UBC9, in vitro | inhibition, % at 35 µM | 290,000 tested, 0.36% active; in the data active = inhibition above about 50%, passing the limit was not always enough; inconclusive = no clear call, values can overlap the other calls
# Target sequence (P63279 whole entry, looked up): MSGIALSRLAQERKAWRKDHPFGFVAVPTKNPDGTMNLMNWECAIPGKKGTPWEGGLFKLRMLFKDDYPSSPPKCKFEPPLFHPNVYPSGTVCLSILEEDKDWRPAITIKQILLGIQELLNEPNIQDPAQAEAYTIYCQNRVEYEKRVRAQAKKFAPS
# PfM18AAP inh-2: confirmation of Plasmodium falciparum M18 aspartyl aminopeptidase inhibitors | shares compounds with PfM18AAP inh-1 | recombinant PfM18AAP, H-Glu-NHMec fluorogenic cleavage | inhibition, % at 7.35 µM | 2,400 tested, 28% active | AID 2170;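 active = mean inhibition over replicate wells above the hit cutoff set for the earlier primary screen, cut at about 29% in these data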;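 note: 0% = median of test compound wells and 100% = 2 mM ZnCl2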
# CTSL1 counter: Cathepsin L (human) inhibition, confirmation | shares compounds with PfM18AAP inh-1 | purified cathepsin L1, Z-Leu-Arg-MCA fluorescence | inhibition, % at 5.96 µM | 2,400 tested, under 10 active;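 active = average inhibition across replicates above the hit cutoff set in the earlier primary screen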;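 note: 0% = median of test compound wells and 100% = Z-Phe-Ala-diazomethylketone 1 µM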
# Target sequence (P07711 whole entry, looked up): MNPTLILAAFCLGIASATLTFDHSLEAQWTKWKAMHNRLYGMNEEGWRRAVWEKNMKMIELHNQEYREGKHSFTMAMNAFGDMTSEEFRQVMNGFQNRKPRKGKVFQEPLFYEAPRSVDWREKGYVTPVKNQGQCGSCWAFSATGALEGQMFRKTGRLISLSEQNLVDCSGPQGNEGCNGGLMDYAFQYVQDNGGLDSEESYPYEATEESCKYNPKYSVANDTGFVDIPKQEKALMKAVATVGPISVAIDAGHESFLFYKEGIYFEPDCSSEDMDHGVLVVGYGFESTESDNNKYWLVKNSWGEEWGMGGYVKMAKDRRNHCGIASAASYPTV
# * marks the source's active call; other numbers are inactive results; ? = inconclusive; nt = not tested or not shown.
SMILES,G6PDH CS,HDAC3 inhib,PfM18AAP inh-1,p97 inhibitor,PHOSPHO1 block,UBC9 SUMO inh,PfM18AAP inh-2,CTSL1 counter
CCN(CC)CCNC(=O)C(=O)Nc1cc2c3c(c1)CCC(=O)N3CCC2,nt,0.7,1.3,nt,44.5,20.7,nt,nt
Oc1ccc(O)c(-c2cnns2)c1,1.0,0.7,85.9*,5.2,7.1,-10.0,89.8*,1.0
Cc1cccc(-n2c(=O)c3ccccc3n3c(=S)[nH]nc23)c1C,nt,4.9,40.2*,nt,-2.2,-3.6,0.5,-7.0
Cc1ccccc1-n1c(C)cc(/C=N/Nc2ccc([N+](=O)[O-])cn2)c1C,-3.4,8.9,45.2*,2.0,56.7,36.8,-31.4,4.7
O=[N+]([O-])c1ccccc1/C=C/C=N/n1c(-c2ccco2)n[nH]c1=S,0.8,7.2,32.3*,-1.7,32.2,-0.7,-14.6,-1.6
O=C(NNc1nc2ccccc2s1)Nc1ccc(F)cc1,nt,nt,60.0*,5.6,11.1,0.6,33.7*,-3.6
C=CCOc1ccc(CNCC2CCCO2)cc1 (centres undefined),nt,-1.6,-8.1,nt,nt,-3.4,nt,nt
COc1cccc(OC)c1C(=O)NC(=O)NNc1cc(C(F)(F)F)cc(C)n1,nt,6.9,40.4*,nt,19.2,-5.0,-0.9,2.8
O=S(=O)(c1ccccc1)c1nc(-c2ccccc2)oc1N1CCCC1,4.1,0.3,-4.8,1.6,46.6,-0.9,nt,nt
CC(C)=NNc1nc2c(c(=O)[nH]c(=O)n2C)n1CCCc1ccccc1,nt,-6.2,35.8*,nt,15.6,-2.9,-28.9,-7.1
COc1cccc(NC2SC(=O)N(c3ccccc3)C2=O)c1 (centres undefined),-6.1,4.8,34.9*,0.9,-9.0,4.1,-52.7,-3.3
CC(C)(C)c1nnc(N/N=C/c2ccccc2)n(N)c1=O,4.5,7.0,47.0*,0.1,2.9,1.1,-49.5,3.1
c1ccc2[nH]c(CSc3nc4ccccc4s3)nc2c1,-4.3,-1.9,-2.6,2.4,13.5,-3.6,nt,nt
O=C(NCC1CCCO1)C1CCCN(S(=O)(=O)c2ccc(Br)cc2)C1 (centres undefined),nt,-5.0,31.8*,nt,14.7,-0.1,-51.9,-1.3
CCCCOc1cccc(C(=O)N(Cc2ccccc2)C2CCS(=O)(=O)C2)c1 (centres undefined),nt,8.0,-10.6,nt,8.1,9.9,nt,nt
COc1ccccc1OCCCC(=O)Nc1nnc(C2CCCO2)s1 (centres undefined),nt,0.0,1.9,nt,22.6,-8.6,nt,nt
O=C(Nc1ccc(OC(F)(F)F)cc1)NC1CCC(Oc2ccc(C(=O)O)cc2)CC1 (centres undefined),nt,5.7,nt,nt,nt,nt,nt,nt
COc1cc(C(c2c(C)[nH][nH]c2=O)c2c(C)[nH][nH]c2=O)cc(Br)c1OC,nt,-4.4,37.7*,nt,nt,-3.2,16.3,-3.2
O=[N+]([O-])c1ccccc1/C=C/C=N/n1c(-c2cc(-c3ccccc3)n[nH]2)n[nH]c1=S,nt,0.7,4.2,1.7,-69.3,nt,nt,nt
COc1ccc(NC(=S)Nc2ccccc2OC)c(OC)c1,2.9,-1.4,-4.3,1.7,-13.2,8.0,nt,nt
COc1ccc2c(c1)c(C(=O)N/N=C/c1ccc(O)c(O)c1)c(C)n2C,19.1,5.4,51.4*,-2.2,0.2,-7.2,40.0*,2.2
CN(c1ccc(C(=O)O)cc1)S(=O)(=O)c1ccccc1,2.5,-5.2,4.8,3.7,-11.6,-4.5,nt,nt
COCCCNC(=S)NNC(=S)NCCCOC,nt,-0.2,32.3*,-3.3,-1.1,-13.0,-14.6,-6.5
O=C(CN(CCc1ccccc1)Cc1ccccc1)Oc1ccccc1P(=O)(O)O,nt,-3.6,-0.5,nt,23.9,5.4,nt,nt
CCCCc1ccc(NC(=S)NCc2ccc(OC)cc2)cc1,9.2,0.2,-3.3,1.7,42.1,-7.6,nt,nt
SMILES,G6PDH CS,HDAC3 inhib,PfM18AAP inh-1,p97 inhibitor,PHOSPHO1 block,UBC9 SUMO inh,PfM18AAP inh-2,CTSL1 counter
CC1(C)Oc2ccc(C(=O)Nc3ccccc3)cc2N(CC#N)C1=O,nt,1.0,-11.8,nt,31.1,2.5,nt,nt
COc1ccccc1NC(=O)c1ccc2c(c1)C(=O)N(Cc1ccco1)C2=O,nt,2.1,-7.8,nt,36.0,19.6,nt,nt
COc1cc(NC(=O)Nn2cnnc2)cc(OC)c1OC,nt,-3.6,69.3*,nt,20.0,1.2,53.6*,-2.1
CCCCC(=O)N/N=C/c1ccc(Sc2cccc3cccnc23)o1,3.1,1.0,-7.9,3.4,-24.5,6.5,nt,nt
COc1ccc2nc(C)cc(SCC(=O)N/N=C/c3cccc4ccccc34)c2c1,-69.6,3.9,3.0,-4.9,32.6,-3.2,nt,nt
O=C1/C(=C/c2ccco2)SC(=S)N1CCC(=O)N1CCCCC1CCO (centres undefined),nt,6.4,31.8*,nt,41.2,nt,-26.4,1.4
Cc1ccc(C)c(S(=O)(=O)N2CCN(C(=O)c3ccc(OCc4c(C)noc4C)cc3)CC2)c1,nt,-1.5,nt,nt,nt,nt,nt,nt
CN(Cc1cnn(C)c1)C(=O)C1CCC(=O)N(Cc2cccc(F)c2)C1 (centres undefined),nt,-2.3,4.5,nt,52.6,5.1,nt,nt
Cc1ccc(-c2noc(CNS(=O)(=O)c3ccccc3)n2)cc1,nt,6.3,-2.8,nt,22.2,7.8,nt,nt
Cc1ccc(NC(=O)c2ccc(S(=O)(=O)NCc3cccnc3)cc2)c(C)c1,nt,-3.6,0.2,nt,46.2,-10.7,nt,nt
COC(=O)/C=C1/S/C(=N/NC(=O)c2ccccc2OC)NC1=O,nt,3.9,11.5,nt,1.8,12.0,nt,nt
N#C/C(=C\c1ccc(-c2ccccc2)o1)C(=O)Nn1cnnc1,5.2,-2.4,63.3*,6.0,44.4,6.4,54.3*,6.0
COc1ccc2nc(C)cc(SCC(=O)N/N=C/c3ccc(O)c(O)c3)c2c1,3.2,-0.2,60.4*,8.5,16.1,-2.3,63.5*,-5.0
CCCC[n+]1c2ccccc2cc2ccccc21,nt,-18.6,37.6*,nt,-63.5,-19.6,15.8,-1.6
O=C(NCc1cccnc1)NC1(C(F)(F)F)Oc2ccc(Cl)cc2O1 (centres undefined),-11.7,-0.5,79.8*,3.4,11.7,-3.2,82.8*,-0.9
Cc1ccc(-c2ccc(/C=C(\C#N)C(=O)Nc3cc(C)nn3-c3ccccc3)o2)cc1,-66.0,0.8,-4.8,-1.4,-10.3,13.4,nt,nt
Clc1ccc(Nc2ncn[nH]2)cc1,6.5,-2.6,34.0*,-6.8,36.3,20.6,18.4,4.2
CCOc1ccc(N=C2Sc3nc4ccc(C)cc4cc3CN2CCOC)cc1,-2.0,3.9,0.4,-2.1,-21.9,2.5,nt,nt
Cn1c(=O)c2c([nH]c(=S)n2CCCc2ccccc2)n(C)c1=O,nt,40.5*,44.4*,nt,8.5,-14.8,29.7*,-0.9
COc1ccc(OC)c(C(=O)N2CCC(n3nccc3NC(=O)CC(C)C)CC2)c1,nt,0.5,1.1,nt,48.8,-0.1,nt,nt
O=C1OCC=C1NNC(=O)c1cccnc1,2.2,5.6,55.1*,-2.5,-1.7,9.5,69.3*,-7.0
CCOC(=O)CSc1nc(N)c(C#N)c(-c2ccc(OCC)cc2)c1C#N,6.2,-15.9,0.2,0.5,21.5,-6.9,nt,nt
Cc1ccc(C)c(NC(=S)NNc2ccc(F)cc2F)c1,nt,-1.9,46.0*,nt,40.3,20.3,18.8,-4.5
CCOC(=O)c1nc2sc3c(c2c(=O)[nH]1)CCCC3,-23.9,-36.4,5.0,6.3,-14.4,14.3,nt,nt
